Source: PubChem BioAssay (several laboratories)
Compounds with a hit are over-represented: about 27% of the library has one in this group of screens.
CYP2C9 inhib: inhibitors of human CYP2C9; AID 777; CYP2C9 Supersomes, luciferin-H conversion, luminescence; P11712; 96,000 compounds, 20% hits; inhibition, % at 5 µM;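 active means blocking of liver enzyme CYP2C9 beyond about 50% at 5 µM, limit read from the data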
CYP2C19 activ: activators of human cytochrome P450 2C19 | recombinant CYP2C19, luciferin-H EGE luminescence; hits give high values; 0 = fully inhibited enzyme, 1 = untreated enzyme | activation factor at 5 µM | AID 1025 | 96,000 tested, under 10 active | P33261;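 active means activation factor of at least 2 at 5 µM in the primary screen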
Target sequence (P33261 whole entry, looked up): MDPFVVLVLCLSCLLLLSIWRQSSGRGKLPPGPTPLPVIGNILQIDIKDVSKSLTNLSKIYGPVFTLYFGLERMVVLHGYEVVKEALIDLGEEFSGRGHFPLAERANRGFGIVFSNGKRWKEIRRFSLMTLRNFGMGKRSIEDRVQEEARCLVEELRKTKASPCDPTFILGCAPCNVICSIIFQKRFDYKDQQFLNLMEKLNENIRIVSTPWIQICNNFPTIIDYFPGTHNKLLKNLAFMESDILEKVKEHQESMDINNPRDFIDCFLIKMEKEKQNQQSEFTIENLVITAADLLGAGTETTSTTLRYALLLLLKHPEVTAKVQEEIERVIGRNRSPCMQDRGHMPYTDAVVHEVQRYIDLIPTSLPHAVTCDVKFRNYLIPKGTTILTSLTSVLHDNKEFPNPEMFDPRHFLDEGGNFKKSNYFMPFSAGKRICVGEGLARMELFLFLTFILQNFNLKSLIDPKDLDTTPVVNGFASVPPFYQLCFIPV
CYP2C9 activ: increases human cytochrome P450 2C9 activity. recombinant CYP2C9, luciferin-H conversion, luminescence; hits give high values; factor 1 = untreated enzyme, 0 = blocked. activation factor at 5 µM. 96,000 compounds, 1.4% hits. AID 1024;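 active means activation factor of 2 or more for CYP2C9 at a 5 µM dose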
EphB4 antag: EphB4-ephrin-B2 interaction antagonism | inhibition, % at 7 µM | P54760 | EphB4 LBD / TNYL-RAW-Alexa532 peptide, fluorescence polarization | AID 720 | 97,000 compounds, 0.15% hits;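 active means inhibition above the screen-wide mean inhibition plus 3 SD, cut at about 15% in these data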
CYP2C19 inh: human CYP2C19 inhibition | 96,000 compounds, 21% hits | AID 778 | P33261 | CYP2C19 Supersomes, luciferin-H EGE luminescence, 30 min | inhibition, % at 5 µM;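 active means CYP2C19 inhibition above a set limit at 5 µM in the primary screen, cut at about 50% in these data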
Hits are given with their value; n = inactive; x = no result given.

SMILES	CYP2C9 inhib	CYP2C19 activ	CYP2C9 activ	EphB4 antag	CYP2C19 inh
O=C(CCSc1ccccc1)Nc1nccs1	n	n	n	n	62
CCOc1ccc(-c2nc(=S)[nH][nH]2)cc1	n	n	n	n	n
Cn1c(=O)oc2cc(S(=O)(=O)NCCC(=O)NCCc3ccc(Cl)cc3)ccc21	n	n	n	x	n
O=C(COC(=O)c1ccccc1C(=O)c1ccc(Cl)c([N+](=O)[O-])c1)NC1CCCCCC1	n	n	n	n	n
O=C(c1cc(-c2ccncc2)nc2ccccc12)N1CCN(c2ccc(N3CCOCC3)nn2)CC1	68.0	n	n	n	n
CCOc1ccc(NC(=O)c2cccc(OC(=S)N3CCC(C)CC3)c2)cc1	73.9	n	n	n	93.5
CCOC(=O)c1cc(NC(=O)c2ccc(C)cc2)c(=O)oc1-c1ccccc1	n	n	n	n	n
CCCSc1nc(C)c(CC(=O)OCC)c(=O)[nH]1	n	n	n	n	n
C=CCSc1nnc(NC(=O)c2ccc(Cl)nc2)s1	n	n	n	n	n
CCN(CC#CCC1(O)c2ccccc2-c2ccccc21)C(C)C	n	n	n	n	n
O=C(CN1C(=O)c2ccccc2C1=O)N1CCN(c2ccccc2)CC1	n	n	n	n	n
COc1ccc(CCNS(=O)(=O)c2cccs2)cc1	89.9	n	n	n	98.8
CSc1nnc(NC(=O)CCc2ccccc2)s1	n	n	n	n	n
O=C(CN(Cc1cccs1)C(=O)CNS(=O)(=O)c1ccc(F)cc1)NCc1ccco1	n	n	n	n	58.2
CCn1nc(C(=O)Nc2nc3ccc(C)cc3s2)c2ccccc2c1=O	n	n	n	n	n
CCC1(C)Cc2c(sc3nc(SC)n(Cc4ccccc4)c(=O)c23)CO1 (stereo not drawn)	90	n	n	n	n
c1ccc2[nH]c(CSc3nnc(-c4ccncc4)o3)nc2c1	81.0	n	n	x	79.8
O=S(=O)(Cc1ccccc1)N1CCCCC1	n	n	n	n	n
Cc1cccc(CCNC(=O)CCc2nc(-c3ccccc3F)no2)c1	82.2	n	n	n	91.5
CCn1nc(CC(=O)Nc2ccc(-n3cnnn3)c(OC)c2)c2ccccc2c1=O	n	n	n	n	n
CCCn1c(N2CCC(Cc3ccccc3)CC2)nc2c1c(=O)[nH]c(=O)n2C	57	n	n	n	83
Cc1cc(C)nc(SCc2nnc(SCC(=O)Nc3nc(-c4ccccc4)cs3)n2-c2ccccc2)n1	n	n	n	n	n
CCOC(=O)c1ccccc1NC(=O)CSc1nc2ccccc2n1CC(=O)N1CCCC1	87	n	n	n	82
CCOc1ccc(C(C(=O)NC2CCCCC2)N(C(=O)c2ccco2)c2ccc(-n3cnnn3)c(C)c2)cc1 (stereo not drawn)	x	x	x	n	x
COCCNC(=O)C(c1ccc(C)o1)N(CC1CCCO1)C(=O)Cn1nnc2ccccc21 (stereo not drawn)	n	n	n	n	n
SMILES	CYP2C9 inhib	CYP2C19 activ	CYP2C9 activ	EphB4 antag	CYP2C19 inh
O=C(O)c1cccc(S(=O)(=O)Nc2ccccc2Cl)c1	n	n	n	n	n
CC(=O)Nc1cccc(NC(=O)c2c(-c3c(Cl)cccc3Cl)noc2C)c1	86.6	n	n	n	81.8
CC(C)(C)c1ccc(-c2cc(C(=O)NNC(=O)Nc3ccccc3)c3ccccc3n2)cc1	81.7	n	n	n	n
COc1cc(NC(=O)c2ccccc2)c(OC)cc1NC(C)=O	n	n	n	n	n
CCNc1ccccc(C(=O)/C=C/c2ccc3c(c2)OCO3)c1=O	n	n	n	n	85
N#CCCN1CCN(C(=S)c2ccc(-c3ccc(Cl)c(Cl)c3)o2)CC1	61	n	n	n	n
O=C(Nc1cccc2ccccc12)C1CCN(C(=O)Cc2ccccc2)CC1	x	x	x	n	x
CCC(C)(C)NC(=O)CN(C(=O)c1snc(C(N)=O)c1N)c1ccc2c(c1)OCO2	56.8	n	n	n	n
Cc1nc(SCn2nnc3ccccc3c2=O)nc(C)c1C	n	n	n	x	75.2
O=S(=O)(c1cccc2nsnc12)N1CCCC1	x	x	x	n	x
COc1cccc(C(=O)Nc2ccccc2N2CCOCC2)c1	53	n	n	n	62
c1ccc2c(c1)Sc1ccccc1-n1cnnc1-2	x	x	x	n	x
COc1ccc(C(C(=O)NC2CCCC2)N(C(=O)c2ccoc2C)c2ccc(C)cc2)cc1 (stereo not drawn)	73	n	n	n	50
c1ccc(C(c2nnnn2C2CCCC2)N2CCN(c3ccccc3)CC2)cc1 (stereo not drawn)	x	x	x	n	x
O=C(CSc1nc2c(cnn2-c2ccccc2)c(=O)[nH]1)N1CCOCC1	n	n	n	n	n
CC(Nc1n[nH]c(=S)[nH]c1=O)C(=O)OCc1ccccc1 (stereo not drawn)	89.8	n	n	x	n
Cc1cc(Cl)c(S(=O)(=O)Nc2ccc3c(c2)OCO3)cc1OCC(=O)NC1CCCCC1	62	n	n	n	79
Cc1ccc(C)n1C1CCS(=O)(=O)C1 (stereo not drawn)	n	n	n	n	n
CCOC(=O)c1ccc2[nH]c3c(c2c1)CCCC3C(=O)OCC (stereo not drawn)	82.0	n	n	n	89.0
O=C(CSc1ccc(Cl)cc1)N1CCN(c2c(Cl)cccc2[N+](=O)[O-])CC1	70.7	n	n	n	n
CC(O)CNc1nc2c(c(=O)n(C)c(=O)n2C)n1Cc1cccc(Br)c1 (stereo not drawn)	60.5	n	n	n	n
O=C(C/C=N/OCc1ccc(Cl)cc1Cl)c1ccc(Cl)cc1	n	n	n	n	n
CCc1nc(N2CCN(C(=O)c3ccco3)CC2)c2oc3ccccc3c2n1	92	n	n	n	95
COCCn1c(SCC(=O)NCc2cccs2)nnc1-c1ccc(OC)cc1	n	n	n	n	n
Cc1ccn(C(=O)c2cc3ccccc3oc2=O)n1	n	n	n	n	n
SMILES	CYP2C9 inhib	CYP2C19 activ	CYP2C9 activ	EphB4 antag	CYP2C19 inh
CC(C)NC(=O)C1CCN(C(=O)c2cc3sccc3n2Cc2ccc(F)cc2)CC1	72	n	n	n	56
COC(=O)c1ccc(C2c3c(n[nH]c3C)C(=O)N2c2ccc(C)cc2)cc1 (stereo not drawn)	62.6	n	n	n	77.0
CCCNC(=O)COC(=O)c1ccc(Cl)c(S(=O)(=O)N2CCCC2)c1	n	n	n	n	n
Cn1c(SCC(=O)NC2CCCCC2)nnc1-c1cccc(N)c1	x	x	x	n	x
CSc1nc2n(n1)C(c1cc(Br)ccc1F)C(C(=O)N(C)C)=C(C)N2 (stereo not drawn)	n	n	n	n	n
O=C(CN(C(=O)CSc1nnc(COc2ccccc2)o1)c1ccc(F)cc1)NC1CCCCC1	n	n	n	n	n
Cc1ccc(C(=O)N2CCN(Cc3ccc4c(c3)OCO4)CC2)o1	n	n	n	n	n
CCN1C(=O)c2cccc3cccc1c23	n	n	4.1	n	n
O=C1CC(c2ccccc2)Cc2nc(N3CCc4ccccc4C3)ncc21 (stereo not drawn)	64	n	n	n	n
COc1ccc(C(=O)N2CCCN(C)CC2)cc1S(=O)(=O)N1CCCc2ccccc21	50	n	n	x	n
COc1ccc(CNc2nc3ccccc3n2Cc2ccccc2)cc1OC	65.8	n	n	n	52.7
Cc1ccc(-c2nnn(C(C)C(=O)N3c4ccccc4CCc4ccccc43)n2)cc1 (stereo not drawn)	x	x	x	n	x
CCOC(=O)N1CCN(CCC(=O)Nc2ccc(OC)cc2)CC1	n	n	n	n	n
